For 14 compounds, inhibition results are on record in ChEMBL document CHEMBL1961873, “Compounds: GSK PKIS; Assays: Nanosyn kinase panel” (2012).

SMILES strings stand for the structures.

Assay [1] concerns the target Casein kinase I isoform gamma-2 (Homo sapiens) (UniProt P78368). Particulars: at 1 µM.
Assay [2] addresses Casein kinase I isoform gamma-3 (Homo sapiens) (UniProt Q9Y6M4). The note with it: at 0.1 µM.
The target is the same in assay [3]. Particulars: at 1 µM.
The target in assay [4] is Cyclin-dependent kinase 1 (Homo sapiens) (UniProt P06493). Particulars: at 0.1 µM.
The target is the same in assay [5]. The note with it: at 1 µM.
Assay [6] concerns the target Cyclin-dependent kinase 2 (Homo sapiens) (UniProt P24941). Particulars: at 0.1 µM.
Assay [7] has the same target. The note with it: at 1 µM.
Assay [8] shares this target. Particulars: at 0.1 µM. This is another data set of the same source.
Assay [9] shares this target. Particulars: at 1 µM. This is another data set of the same source.
Assay [10] has as its target T1, CDK3/Cyclin E (Homo sapiens) (UniProt P24864+Q00526). Particulars: at 0.1 µM.
Assay [11] has as its target T1, CDK3/Cyclin E (Homo sapiens). Particulars: at 1 µM.
Assay [12] deals with Cyclin-dependent kinase 4 (Homo sapiens) (UniProt P11802). The note with it: at 0.1 µM.
The target is the same in assay [13]. The note with it: at 1 µM.
Assay [14] addresses Cyclin-dependent kinase 5 (Homo sapiens) (UniProt Q00535). The note with it: at 0.1 µM.
Assay [15] shares this target. The note with it: at 1 µM.
The target in assay [16] is Cyclin-dependent kinase 6 (Homo sapiens) (UniProt Q00534). Particulars: at 0.1 µM.
For assay [17] the target is unchanged. Particulars: at 1 µM.
Assay [18] concerns the target Dual specificity protein kinase CLK2 (Homo sapiens) (UniProt P49760). Particulars: at 0.1 µM.
The target is the same in assay [19]. Particulars: at 1 µM.
The target in assay [20] is Dual specificity protein kinase CLK3 (Homo sapiens) (UniProt P49761). Particulars: at 0.1 µM.
Dual specificity protein kinase CLK3 (Homo sapiens), sequence (P49761 whole entry, looked up): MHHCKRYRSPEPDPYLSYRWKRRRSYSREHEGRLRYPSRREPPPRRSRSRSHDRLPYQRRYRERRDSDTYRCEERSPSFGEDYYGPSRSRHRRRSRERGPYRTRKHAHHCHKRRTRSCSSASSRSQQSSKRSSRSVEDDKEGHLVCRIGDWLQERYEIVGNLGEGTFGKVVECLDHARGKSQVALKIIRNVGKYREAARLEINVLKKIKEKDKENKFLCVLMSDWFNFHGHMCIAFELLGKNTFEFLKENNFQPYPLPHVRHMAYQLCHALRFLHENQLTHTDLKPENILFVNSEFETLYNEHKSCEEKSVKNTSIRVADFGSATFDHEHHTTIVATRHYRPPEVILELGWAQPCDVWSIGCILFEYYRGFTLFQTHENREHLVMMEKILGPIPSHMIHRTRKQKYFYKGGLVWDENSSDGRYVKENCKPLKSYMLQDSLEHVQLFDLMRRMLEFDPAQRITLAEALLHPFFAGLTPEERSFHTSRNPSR

Cyclin-dependent kinase 1 (Homo sapiens), sequence (P06493 whole entry, looked up): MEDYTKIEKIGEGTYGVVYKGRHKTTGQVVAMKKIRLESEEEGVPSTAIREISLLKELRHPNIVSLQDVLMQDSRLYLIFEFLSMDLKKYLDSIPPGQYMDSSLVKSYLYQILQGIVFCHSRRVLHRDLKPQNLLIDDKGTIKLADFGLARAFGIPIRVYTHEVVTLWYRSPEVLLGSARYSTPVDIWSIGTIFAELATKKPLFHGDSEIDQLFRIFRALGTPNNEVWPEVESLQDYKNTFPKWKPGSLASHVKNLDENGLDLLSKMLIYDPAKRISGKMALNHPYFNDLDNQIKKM
Cyclin-dependent kinase 6 (Homo sapiens), sequence (Q00534 whole entry): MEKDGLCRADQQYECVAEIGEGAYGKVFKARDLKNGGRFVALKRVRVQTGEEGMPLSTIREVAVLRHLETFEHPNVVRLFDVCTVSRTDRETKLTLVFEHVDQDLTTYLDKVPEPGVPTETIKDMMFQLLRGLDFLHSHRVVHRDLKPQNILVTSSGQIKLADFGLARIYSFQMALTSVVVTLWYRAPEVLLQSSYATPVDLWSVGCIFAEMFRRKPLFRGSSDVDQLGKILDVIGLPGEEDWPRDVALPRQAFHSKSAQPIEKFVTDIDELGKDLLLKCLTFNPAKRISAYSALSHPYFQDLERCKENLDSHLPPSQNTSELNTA
Dual specificity protein kinase CLK2 (Homo sapiens), sequence (P49760 whole entry, looked up): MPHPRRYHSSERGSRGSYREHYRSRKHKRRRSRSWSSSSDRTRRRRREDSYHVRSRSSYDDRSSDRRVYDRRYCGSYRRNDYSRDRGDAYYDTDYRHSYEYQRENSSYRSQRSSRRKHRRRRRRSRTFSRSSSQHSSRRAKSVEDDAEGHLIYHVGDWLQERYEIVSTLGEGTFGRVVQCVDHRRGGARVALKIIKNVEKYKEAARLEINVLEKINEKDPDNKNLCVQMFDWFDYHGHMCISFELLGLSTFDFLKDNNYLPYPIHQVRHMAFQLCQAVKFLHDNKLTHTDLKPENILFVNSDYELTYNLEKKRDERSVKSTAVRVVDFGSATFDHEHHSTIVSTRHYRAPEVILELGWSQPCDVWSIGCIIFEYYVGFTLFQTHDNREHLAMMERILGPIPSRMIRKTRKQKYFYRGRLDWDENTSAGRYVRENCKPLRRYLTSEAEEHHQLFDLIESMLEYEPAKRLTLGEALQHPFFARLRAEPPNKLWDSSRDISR
Cyclin-dependent kinase 4 (Homo sapiens), sequence (P11802 whole entry): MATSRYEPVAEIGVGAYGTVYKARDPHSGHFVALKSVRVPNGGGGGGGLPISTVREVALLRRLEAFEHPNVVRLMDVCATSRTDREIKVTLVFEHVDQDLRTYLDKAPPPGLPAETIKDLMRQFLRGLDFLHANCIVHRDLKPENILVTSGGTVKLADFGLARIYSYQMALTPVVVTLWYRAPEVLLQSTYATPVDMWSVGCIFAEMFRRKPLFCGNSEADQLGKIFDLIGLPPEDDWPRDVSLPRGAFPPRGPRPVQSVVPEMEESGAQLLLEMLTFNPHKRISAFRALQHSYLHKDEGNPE
Casein kinase I isoform gamma-2 (Homo sapiens), sequence (P78368 whole entry, looked up, canonical isoform): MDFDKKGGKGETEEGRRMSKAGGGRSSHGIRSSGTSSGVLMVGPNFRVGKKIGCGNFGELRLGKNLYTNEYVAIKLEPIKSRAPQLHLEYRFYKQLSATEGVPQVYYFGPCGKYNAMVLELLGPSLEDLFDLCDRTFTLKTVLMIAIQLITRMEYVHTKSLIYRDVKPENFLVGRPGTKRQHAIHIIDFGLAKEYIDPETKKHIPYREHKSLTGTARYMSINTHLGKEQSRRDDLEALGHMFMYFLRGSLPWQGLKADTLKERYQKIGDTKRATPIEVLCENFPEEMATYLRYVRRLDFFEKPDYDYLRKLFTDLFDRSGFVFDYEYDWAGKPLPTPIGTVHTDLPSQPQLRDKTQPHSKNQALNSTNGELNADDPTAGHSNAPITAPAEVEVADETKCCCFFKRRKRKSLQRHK
Casein kinase I isoform gamma-3 (Homo sapiens), sequence (Q9Y6M4 whole entry, looked up, canonical isoform): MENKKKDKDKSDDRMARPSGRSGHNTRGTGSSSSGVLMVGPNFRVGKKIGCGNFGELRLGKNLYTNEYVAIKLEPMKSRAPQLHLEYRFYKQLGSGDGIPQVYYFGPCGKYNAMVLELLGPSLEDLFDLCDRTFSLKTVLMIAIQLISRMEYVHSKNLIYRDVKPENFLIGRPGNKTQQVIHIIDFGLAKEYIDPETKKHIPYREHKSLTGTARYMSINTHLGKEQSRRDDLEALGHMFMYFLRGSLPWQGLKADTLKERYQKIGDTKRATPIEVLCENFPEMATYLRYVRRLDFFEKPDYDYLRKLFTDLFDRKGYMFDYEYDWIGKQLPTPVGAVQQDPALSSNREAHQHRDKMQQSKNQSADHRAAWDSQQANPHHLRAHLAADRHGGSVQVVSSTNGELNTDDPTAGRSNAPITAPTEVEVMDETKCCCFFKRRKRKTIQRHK
Cyclin-dependent kinase 5 (Homo sapiens), sequence (Q00535 whole entry, looked up): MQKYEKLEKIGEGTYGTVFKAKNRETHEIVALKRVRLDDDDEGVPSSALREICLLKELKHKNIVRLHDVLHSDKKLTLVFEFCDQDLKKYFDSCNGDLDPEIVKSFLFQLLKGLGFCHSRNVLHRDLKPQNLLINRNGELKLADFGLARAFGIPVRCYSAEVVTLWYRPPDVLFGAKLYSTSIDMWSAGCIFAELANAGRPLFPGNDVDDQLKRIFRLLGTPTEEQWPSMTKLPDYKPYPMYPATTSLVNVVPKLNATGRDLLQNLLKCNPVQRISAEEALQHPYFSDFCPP
T1 sequence (P24864 whole entry, looked up): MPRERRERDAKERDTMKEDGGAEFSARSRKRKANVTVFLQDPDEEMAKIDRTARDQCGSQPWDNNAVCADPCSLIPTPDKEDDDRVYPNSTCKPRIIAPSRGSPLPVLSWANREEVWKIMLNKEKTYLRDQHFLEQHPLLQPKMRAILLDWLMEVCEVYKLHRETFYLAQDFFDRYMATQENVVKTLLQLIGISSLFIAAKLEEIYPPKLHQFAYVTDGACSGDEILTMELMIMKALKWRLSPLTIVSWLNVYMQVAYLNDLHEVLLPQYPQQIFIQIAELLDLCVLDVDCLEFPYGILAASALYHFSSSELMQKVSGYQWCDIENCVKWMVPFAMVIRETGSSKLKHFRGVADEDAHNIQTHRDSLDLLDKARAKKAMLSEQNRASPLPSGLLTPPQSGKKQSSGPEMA
T1 sequence (Q00526 whole entry, looked up): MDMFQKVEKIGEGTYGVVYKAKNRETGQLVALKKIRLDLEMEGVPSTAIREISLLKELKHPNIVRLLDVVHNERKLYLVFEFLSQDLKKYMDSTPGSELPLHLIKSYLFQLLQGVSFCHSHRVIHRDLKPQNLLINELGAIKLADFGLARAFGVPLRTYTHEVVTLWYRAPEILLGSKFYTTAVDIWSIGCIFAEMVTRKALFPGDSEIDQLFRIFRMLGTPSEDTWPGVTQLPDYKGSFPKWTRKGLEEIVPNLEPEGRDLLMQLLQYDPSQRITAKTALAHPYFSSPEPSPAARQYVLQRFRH

On to `CCCN1CCCC(c2ccc(Nc3nc(Nc4cc(F)ccc4C(N)=O)c4cc[nH]c4n3)c(OC)c2)C1` (stereo not given), for which the inhibition in assay [1] is 78.6%; in assay [2], 44.3%; in [3], 83.5%; in [4] it was 0.12%; in assay [5], 2.76%; in assay [6] it was 2.13%. Further, the inhibition in assay [7] stood at 10.8%; in [8], 3.57%; in [9] it was 8.67%; in [10], 4.8%; in assay [11] it was 0.01%; in assay [12] it was 3.53%. In addition, the inhibition was 12.1% in assay [13]; 0.43% in assay [14]; 5.92% in assay [15]; -2.09% in assay [16]; 8.41% in assay [17]; 67.3% in [18]. The inhibition in [19] came to 93.8%; in [20], 4.01%.
Turning to `COc1cc2ncnc(Nc3ccc(C)c(O)c3)c2cc1OC`, the inhibition in [1] is 4.75%; in assay [2], 1.97%; in assay [3], 4.02%; in assay [4] it was 0.59%; in [5], 4.09%; in [6], 1.34%. Besides, the inhibition in [7] is 1.09%; in assay [8] it was 4.69%; in assay [9], 6.24%; in assay [10], 4.08%; in [11] it was -1.71%; in assay [12], 4.46%. Further, the inhibition in assay [13] is 6.21%; in [14] it was 0.92%; in assay [15], 2.99%; in assay [16], -0.81%; in assay [17] it was 4.49%; in assay [18], 1.85%. The inhibition in assay [19] was 0.29%; in assay [20], 1.39%.
Take `Nc1nccc(-c2c(-c3ccc(F)cc3)nn3cc(C(F)(F)F)ccc23)n1`: the inhibition was 1.13% in assay [1]; 0.79% in assay [2]; 1.7% in assay [3]; 1.22% in assay [4]; 0.47% in assay [5]; -0.36% in [6]. Besides, the inhibition was -2.27% in assay [7]; -0.77% in assay [8]; 0.2% in assay [9]; -0.58% in assay [10]; -2.57% in assay [11]; 0.37% in [12]. In addition, the inhibition is 1.03% in assay [13]; 0.43% in assay [14]; -0.54% in assay [15]; -0.93% in [16]; -0.06% in assay [17]; 1.36% in assay [18]. Moreover, the inhibition in assay [19] is -2.43%; in assay [20], -0.16%.
`Cc1ccc(O)cc1Nc1ccnc2ccc(S(C)(=O)=O)cc12`: the inhibition was 6.1% in assay [1]; 3.71% in [2]; 9.28% in [3]; 1.72% in [4]; -1.86% in assay [5]; 2.82% in assay [6]. Besides, the inhibition in assay [7] is 4.49%; in [8] it was 4.22%; in assay [9] it was 4.92%; in assay [10], 2.71%; in assay [11], -3.13%; in assay [12], 3.24%. Also, the inhibition is 4.37% in assay [13]; 0.36% in [14]; 2.61% in assay [15]; -4.64% in assay [16]; 3.72% in [17]; 2.47% in assay [18]. Besides, the inhibition is 7.17% in [19] and 1.75% in [20].
With `O=C1Nc2ccccc2/C1=C/Nc1ccc2[nH]c(=O)[nH]c2c1`, the inhibition in assay [1] stood at 7.61%; in assay [2] it was 3.84%; in assay [3], 7.65%; in assay [4] it was 1.63%; in assay [5], 8.12%; in [6], 2.91%. The inhibition in assay [7] was determined as 7.88%; in assay [8] it was 3.74%; in assay [9], 12.8%; in assay [10], 5.68%; in [11], 8.57%; in assay [12], 3.34%. Also, the inhibition amounted to 11.3% in assay [13]; 3.13% in assay [14]; 24.1% in assay [15]; 18.1% in [16]; 59% in assay [17]; 6.03% in assay [18]. The inhibition stood at 30.4% in [19] and 1.23% in [20].
As to `COC(=O)Nc1nc2cc(Oc3ccc(NC(=O)Nc4cccc(Br)c4)cc3)ccc2[nH]1`, the inhibition in assay [1] is 1.6%; in assay [2], -0.42%; in [3], 1.82%; in assay [4] it was 1.34%; in [5], 2.26%; in assay [6], 3.2%. Besides, the inhibition is -0.87% in assay [7]; 1.48% in assay [8]; 2.15% in [9]; 2.04% in assay [10]; -4.35% in assay [11]; 2.4% in assay [12]. For the same compound, the inhibition in [13] is 2.61%; in assay [14] it was 0.44%; in assay [15], 1.22%; in assay [16], -3.24%; in assay [17], 0.22%; in [18], 0.85%. The inhibition in assay [19] amounted to 1.48%; in [20], 1.73%.
Regarding `O=C1Nc2ccc(-c3cccnc3)cc2C1=Cc1cc(Br)c(O)c(Br)c1`, the inhibition in assay [1] was 4.44%; in assay [2] it was 3.31%; in assay [3], 3.74%; in assay [4], -0.12%; in assay [5] it was 1.23%; in assay [6], 2.18%. Further, the inhibition is 1.15% in assay [7]; 3.46% in assay [8]; 5.04% in assay [9]; 0.27% in assay [10]; 2.98% in assay [11]; 3.31% in assay [12]. Further, the inhibition in assay [13] stood at 3.8%; in assay [14], 1.01%; in [15], 1.79%; in assay [16], 5.85%; in assay [17] it was 6.68%; in [18], 32.2%. In addition, the values for the inhibition in assay [19] and in [20] were 84.6% and 7.23%, respectively.
As to `Cc1nc(-c2ccccc2)n2nc(NCCCN3CCOCC3)ncc12`, the inhibition is 2.19% in [1]; 1.6% in assay [2]; 1.78% in assay [3]; 1.76% in assay [4]; 2.4% in assay [5]; 2.24% in [6]. Besides, the inhibition in assay [7] is 2.48%; in [8], 2.24%; in [9] it was 4.68%; in assay [10], -1.66%; in [11], 0.9%; in assay [12], 4.19%. The inhibition worked out at 15.2% in assay [13]; 0.75% in [14]; 2.62% in assay [15]; 13.8% in [16]; 52.7% in assay [17]; 3.46% in assay [18]. Moreover, the inhibition is 10.1% in assay [19] and 0.04% in assay [20].
As for `COC(=O)c1cncc(/C=C/c2c(C)cc(O)cc2C)c1`, the inhibition in assay [1] was determined as 3.31%; in assay [2], 2.67%; in assay [3], 3.39%; in assay [4] it was 0.78%; in assay [5] it was 3.13%; in assay [6], 2.61%. The inhibition in assay [7] is 4.42%; in assay [8], 3.33%; in assay [9] it was 5.75%; in [10] it was 1.45%; in [11] it was -1.29%; in assay [12] it was 2.45%. In addition, the inhibition in assay [13] was 3.9%; in assay [14], 1.02%; in assay [15] it was 3.28%; in assay [16] it was 4.33%; in assay [17], 4.14%; in assay [18] it was -0.85%. Also, the inhibition was determined as 2.84% in [19] and 2.11% in assay [20].
As for `C[C@@H](Oc1cc(-n2cnc3ccc(OC[C@@H](O)CO)cc32)sc1C(N)=O)c1ccccc1Cl`, the inhibition in assay [1] is -0.43%; in assay [2], -1.73%; in assay [3], 1.34%; in assay [4], 0.5%; in [5], 3.21%; in assay [6] it was 1.64%. Moreover, the inhibition was 2.63% in assay [7]; -2.32% in [8]; 3.99% in assay [9]; 1.36% in assay [10]; 1.56% in assay [11]; -0.86% in assay [12]. In addition, the inhibition in assay [13] was 0.89%; in assay [14], 0.29%; in assay [15], 1.88%; in assay [16], -1.79%; in assay [17], -0.4%; in assay [18], 1.72%. In addition, the values for the inhibition in assay [19] and in [20] were 7.52% and 0.13%, respectively.
Regarding `CCn1c(-c2nonc2N)nc2c(C#CC(C)(C)O)nc(OCCNC)cc21`, the inhibition turned out to be 6.19% in [1]; 2.99% in assay [2]; 1.61% in assay [3]; 3.65% in assay [4]; 2.4% in assay [5]; 3.96% in [6]. Besides, the inhibition in [7] is 3.53%; in assay [8], 2.75%; in [9], 5.28%; in assay [10], -3.05%; in assay [11], -2.48%; in assay [12], 5.94%. Besides, the inhibition in assay [13] is 6.73%; in assay [14], 1.64%; in [15] it was 1.77%; in [16] it was -0.39%; in assay [17] it was -2.07%; in assay [18] it was 1.52%. Besides, the inhibition in [19] is 3.81%; in assay [20], -0.84%.
As to `CCOc1nccc2c1nc(-c1nonc1N)n2CC`, the inhibition in assay [1] was found to be 1.13%; in assay [2] it was 1.1%; in [3], 0.56%; in assay [4], 0.5%; in [5], 2.69%; in assay [6], 0.81%. In addition, the inhibition in assay [7] is 2.63%; in [8] it was 2.66%; in [9], 5.12%; in assay [10], 2.48%; in [11] it was -0.38%; in assay [12] it was 0.99%. Further, the inhibition in assay [13] is 1.83%; in [14] it was 0.91%; in [15], 1.13%; in assay [16] it was -2.27%; in [17], 1.84%; in assay [18], 1.77%. For the same compound, the inhibition in assay [19] was 1.91%; in assay [20], 1.37%.
Take `FC(F)(F)c1ccc(-c2nn3ncccc3c2-c2ccnc(Nc3ccc4c(c3)OCCO4)n2)cc1`: the inhibition in assay [1] came out at 0.81%; in assay [2], 0.18%; in [3] it was 1.72%; in assay [4] it was 5.01%; in assay [5], 4.37%; in assay [6] it was 1.49%. Also, the inhibition is -1.87% in [7]; 5.4% in [8]; 5.36% in assay [9]; 7.17% in assay [10]; 4.1% in [11]; 5.36% in assay [12]. Further, the inhibition in assay [13] was 5.52%; in assay [14] it was 5.49%; in assay [15], 3.8%; in assay [16], 3.25%; in [17], 3.58%; in assay [18], 2.1%. In addition, the inhibition in assay [19] was determined as 2.93%; in [20], 5.98%.
For the compound `Nc1nccc(-c2c(-c3ccc(F)cc3)ncn2CCCN2CCOCC2)n1`, the inhibition in assay [1] was found to be 4.12%; in [2] it was 3.31%; in assay [3] it was 6.54%; in assay [4], 0.36%; in assay [5] it was 2.84%; in assay [6], 1.82%. For the same compound, the inhibition is -4.06% in assay [7]; 2.73% in [8]; 2.71% in assay [9]; 4.59% in [10]; -2.47% in assay [11]; 3.06% in assay [12]. Besides, the inhibition is 2.9% in assay [13]; 0.16% in [14]; 0.47% in assay [15]; -2.14% in [16]; 0.98% in assay [17]; 0.47% in assay [18]. Also, the inhibition in [19] worked out at 0.74%; in [20], 1.31%.

One may read the inhibition as the change of the read-out against control, counted positive when it falls.
